Screens: PubChem BioAssay, The Scripps Research Institute Molecular Screening Center
PAFAH1B2 inh: PAFAH1B2 (human) inhibition; 340,000 tested, 1.2% active; recombinant PAFAH1B2, FP-rhodamine activity probe, fluorescence polarization; inhibition, % at 3.39 µM;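 active = inhibition above the mean of all tested compounds plus 3 SD, cut at about 24% in these data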;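 note: 0% = enzyme with DMSO and 100% = wells lacking PAFAH1B2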
Target sequence (P68402 whole entry, looked up): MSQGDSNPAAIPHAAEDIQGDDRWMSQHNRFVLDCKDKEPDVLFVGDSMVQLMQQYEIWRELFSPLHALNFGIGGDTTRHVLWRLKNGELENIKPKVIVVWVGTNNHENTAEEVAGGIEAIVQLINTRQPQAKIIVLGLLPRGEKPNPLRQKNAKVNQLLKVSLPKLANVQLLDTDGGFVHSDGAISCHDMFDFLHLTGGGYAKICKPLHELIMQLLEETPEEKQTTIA
PAFAH1B3 FP inh: PAFAH1B3 (human) inhibition; Q15102; recombinant PAFAH1B3, FP-rhodamine probe, fluorescence polarization; inhibition, % at 3.39 µM; 340,000 tested, 0.28% active;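 active = inhibition above the screen-wide average of all tested compounds plus 3 SD, cut at about 25% in these data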;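 note: 0% = enzyme with DMSO only and 100% = wells lacking PAFAH1B3 protein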
pPAFAH FP inh: pPAFAH (human) enzyme inhibition; Q13093; recombinant pPAFAH, FP-rhodamine probe fluorescence polarization; inhibition, % at 3.39 µM; 330,000 tested, 1.5% active; AID 463082;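 active = inhibition above the mean inhibition across the screen plus 3 SD, cut at about 25% in these data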;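 note: inhibitors block binding of the rhodamine activity-based probe so polarization drops; 0% = enzyme with DMSO and 100% = wells lacking pPAFAH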
ZTA DNA inh: blocks Epstein-Barr virus ZTA, an EBNA-1 counter-screen | ZTA-DNA binding, fluorescence polarization | 320,000 tested, 0.15% active | P03206 | inhibition, % at 11 µM; in the data active = inhibition above about 33%
Target sequence (P03206 whole entry, looked up): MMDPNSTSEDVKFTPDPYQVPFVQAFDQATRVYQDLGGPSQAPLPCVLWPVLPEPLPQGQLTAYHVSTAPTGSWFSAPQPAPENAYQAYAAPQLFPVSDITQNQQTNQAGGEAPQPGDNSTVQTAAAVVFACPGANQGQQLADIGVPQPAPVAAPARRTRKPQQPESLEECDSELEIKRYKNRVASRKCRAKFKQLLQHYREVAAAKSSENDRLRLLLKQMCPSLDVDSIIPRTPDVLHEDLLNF
EBNA-1 inhibitor: blocks EBNA-1 binding to DNA. EBNA-1 DNA binding, fluorescence polarization. inhibition, % at 14.8 µM. 300,000 tested, 0.34% active; in the data active = inhibition above about 28%
PAFAH2 inh: PAFAH2 (human) inhibition | Q99487 | recombinant PAFAH2, FP-rhodamine activity probe, fluorescence polarization | inhibition, % at 3.39 µM | 340,000 tested, 0.99% active;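 active = inhibition above the mean over all tested compounds plus 3 SD, cut at about 30% in these data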;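 note: inhibitors block probe labeling of enzyme so polarization drops; 0% = enzyme with DMSO and 100% = wells lacking PAFAH2 protein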
PAFAH2 confirm: confirmation of human PAFAH2 inhibitors | AID 493030 | shares compounds with PAFAH2 inh | inhibition, % at 3.39 µM | recombinant PAFAH2, FP-rhodamine activity probe, fluorescence polarization | 2,300 tested, 65% active;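 active = mean inhibition over three repeats above a set limit taken from the earlier primary screen, cut at about 30% in these data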;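 note: inhibitor blocks binding of rhodamine activity probe so polarization falls; 0% = enzyme with DMSO and 100% = wells lacking PAFAH2 protein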
An asterisk follows results filed as active; . = no result given. Compounds with a hit are over-represented: about 2.9% of the library has one in this group of screens.

SMILES | PAFAH1B2 inh | PAFAH1B3 FP inh | pPAFAH FP inh | ZTA DNA inh | EBNA-1 inhibitor | PAFAH2 inh | PAFAH2 confirm
CCn1c2ccccc2c2cc(NC(=O)CC(C)=O)ccc21 | -2 | 0 | 0 | 7 | -13 | 5 | .
CN1CCN(C2=NC(=O)/C(=C/c3cn[nH]c3-c3ccccc3)S2)CC1 | 1 | 7 | 1 | -1 | 8 | -2 | .
CCOc1ccc2ccccc2c1/C=N/NC(=O)c1cc(C)[nH]n1 | 1 | -4 | 1 | 4 | -1 | 49* | 15
O=C(NC(NC(=S)Nc1ccc(Cl)cc1Cl)C(Cl)(Cl)Cl)c1cccc([N+](=O)[O-])c1 (centres undefined) | -13 | -18 | -49 | 2 | -4 | -43 | .
O=C(COC(=O)c1ccc(Cl)c(S(=O)(=O)N2CCCCCC2)c1)Nc1ccccc1 | -10 | -21 | 17 | -3 | -4 | 44* | 31*
CC(C)=C(C#N)c1nc2ccccc2s1 | 6 | 5 | 0 | -3 | 15 | -8 | .
CC(C)CC(=O)Nc1ccc(C(=O)COC(=O)C2CCC2)cc1 | 6 | -12 | -5 | -11 | -7 | -4 | .
O=C(COC(=O)c1cc(Cl)ccc1O)NCCC1=CCCCC1 | 9 | 2 | 4 | -4 | 10 | -2 | .
COc1ccc(CNC(=O)COC(=O)/C=C/c2cccc(Br)c2)cc1OC | 6 | 9 | 9 | 8 | 2 | 5 | .
O=C(COC(=O)/C=C/c1ccc(F)cc1)NCc1ccco1 | 2 | 3 | 12 | 3 | 12 | 47* | 29
COc1ccc(N2CCN(C(=S)NCc3ccccc3)CC2)cc1 | 0 | 7 | 5 | -20 | -4 | 0 | .
Cc1noc(C)c1COC(=O)C1CCN(S(=O)(=O)c2ccc(F)cc2)CC1 | 6 | 2 | -4 | 7 | . | 3 | .
O=C1OC2(CCCCC2)OC(=O)C1=CNc1nc2ccccc2s1 | 9 | 4 | -2 | -1 | -5 | 41* | 21
COC(=O)C(C(C)=O)C1=C/C(=N\S(=O)(=O)c2ccc(C)cc2)c2ccccc2C1=O (centres undefined) | 1 | 1 | 3 | -1 | -11 | 4 | .
CC1CCN(CC(=O)Nc2ccc(N3CCCCCC3)cc2)CC1 | 4 | 8 | 3 | 5 | 2 | 12 | .
COc1cc(OC)cc(C(=O)OCC(=O)NC(C)CCc2ccccc2)c1 (centres undefined) | 6 | -2 | 4 | -5 | -22 | -2 | .
CN1/C(=C\C(=O)COC(=O)c2ccco2)C(C)(C)c2ccccc21 | 8 | 7 | -5 | -10 | 2 | 33* | 37*
O=C(COC(=O)C1CC2C=CC1C2)NCc1ccco1 (centres undefined) | 1 | 3 | 16 | 11 | 5 | 32* | 12
CC1C=CCC2C(=O)N(c3ccc(Cl)cc3O)C(=O)C12 (centres undefined) | 7 | 9 | 3 | -18 | -2 | 35* | 23
C=CCNC(=O)/C(C#N)=C/c1cc(Br)ccc1OC | -5 | -2 | 1 | 5 | -6 | 33* | 16
CN(C)S(=O)(=O)c1cccc(NC(=O)COC(=O)/C=C/c2ccc([N+](=O)[O-])cc2)c1 | 1 | 1 | 12 | 12 | 4 | 34* | 20
CC(C)NC(=O)COC(=O)/C=C/c1ccc(F)cc1 | -3 | 5 | 1 | 13 | 5 | 36* | 22
Cc1onc(-c2ccccc2)c1-c1nc2ccccc2c(=O)o1 | 5 | -1 | -5 | 7 | -8 | 63* | 60*
COc1ccc(S(=O)(=O)N2CCOC2CNC(=O)C(=O)NCCc2ccc(S(N)(=O)=O)cc2)cc1 (centres undefined) | 5 | 9 | 4 | -10 | -10 | -2 | .
COC(=O)c1c(C)[nH]c(C(=O)COC(=O)Cn2cc(C(F)(F)F)ccc2=O)c1C | 0 | -5 | . | . | . | -1 | .
SMILES | PAFAH1B2 inh | PAFAH1B3 FP inh | pPAFAH FP inh | ZTA DNA inh | EBNA-1 inhibitor | PAFAH2 inh | PAFAH2 confirm
Cc1ccc(CCC(=O)Nc2ccccc2C(=O)O)o1 | 4 | 9 | 4 | 4 | 13 | -3 | .
COc1cc(/C=C2\C(=O)ON=C2c2ccccc2)cc(Br)c1O | 2 | -6 | 3 | 13 | 1 | 59* | 61*
Cc1ccc(N2CC(C(=O)NCCC3=CCCCC3)CC2=O)cc1 (centres undefined) | 6 | 6 | -8 | -13 | -10 | -1 | .
CC(=O)Nc1cccc(C(=O)OCC(=O)NC(C)c2ccc(F)cc2)c1 (centres undefined) | -1 | 10 | -11 | 1 | -7 | 46* | 36*
COc1cc(/C=C/C(=O)OCC(=O)NC2CC2)cc(S(=O)(=O)N2CCc3ccccc32)c1OC | 3 | 4 | 8 | 1 | 12 | 53* | 38*
CCCCOc1ccc(C(=O)NNC(=O)C2C3C=CC(C3)C2C(=O)O)cc1 (centres undefined) | 1 | 1 | 1 | -2 | 1 | -2 | .
CC(C)=CC(=O)OCC(=O)Nc1ccc(F)cc1Cl | 0 | 8 | 7 | 1 | -2 | 47* | 41*
O=C(COC(=O)/C=C/c1ccc(F)cc1)NC1CCCC1 | 3 | 3 | . | . | . | 79* | 86*
CCC(C)(C)NC(=O)c1ccc(S(=O)(=O)N2CCCCCC2)cc1 | 4 | -3 | 3 | -4 | -15 | -5 | .
Cc1nc2cc(N3CCN(C)CC3)c(NC(=O)Cc3ccccc3)cc2c(=O)n1Cc1ccccc1 | -3 | 6 | 6 | 6 | 2 | 42* | 27
O=c1oc(-c2cccc(S(=O)(=O)N3CCOCC3)c2)nc2ccccc12 | -1 | -1 | 0 | 6 | 0 | 61* | 55*
COc1cccc(NC(=O)COC(=O)C2CC3CCCC(C2)C3=O)c1 (centres undefined) | 9 | -2 | -3 | -1 | . | 58* | 54*
CC(C)OCCCNC(=O)C(NS(=O)(=O)c1ccc2c(c1)c(=O)n(C)c(=O)n2C)c1ccccc1 (centres undefined) | . | . | 4 | 9 | 6 | . | .
COc1ccc(S(=O)(=O)N2CCOCC2)cc1NC(=O)Cc1ccccc1Cl | 1 | 4 | 8 | 8 | -2 | 60* | 55*
C/C(Cl)=C\Cn1c(O)c(N=NC(N)=S)c2cc(Br)ccc21 | 9 | 6 | 14 | 7 | -7 | 5 | .
COc1ccc(NC(=O)C(=O)c2cn(CC(=O)N3CCOCC3)c3ccccc23)cc1OC | -2 | 7 | 9 | -5 | 4 | 4 | .
COc1ccccc1CNC(=S)Nc1ccc(S(N)(=O)=O)cc1 | 2 | 10 | -2 | 4 | 9 | -14 | .
Cc1ccc(C(=O)OCC(=O)Nc2ccc(Cl)cn2)s1 | 4 | 9 | 8 | 6 | . | 71* | 63*
C=CCN(C(=O)CNS(=O)(=O)c1ccccc1)C(C(=O)NCCOC)c1cccnc1 (centres undefined) | 4 | 4 | 1 | 8 | 8 | 4 | .
CC(=O)Nc1cccc(C(=O)OCC(=O)Nc2ccc(Cl)cn2)c1 | 1 | 3 | -2 | -6 | -12 | 44* | 33*
CCOc1ccc(N2C(=O)CNC2=S)cc1 | 0 | 7 | -1 | -7 | 1 | -5 | .
Cc1cc(C)c(NC(=O)COC(=O)C23CC4CC(CC(O)(C4)C2)C3)c(Cl)c1 | 6 | 5 | 18 | . | . | 47* | 34*
COCC(C)N1CCC(n2nccc2NC(=O)CCCc2ccccc2)CC1 (centres undefined) | 3 | -1 | 4 | 8 | 2 | 9 | .
COc1ccc(NC(=O)Cn2ncn3nc(-c4ccc(OC)cc4)cc3c2=O)cc1 | 7 | 6 | -3 | -8 | 6 | 1 | .
